From ChEMBL document CHEMBL1961873, “Compounds: GSK PKIS; Assays: Nanosyn kinase panel” (2012)

Experiments:
[1] = target: Leukocyte tyrosine kinase receptor (Homo sapiens) (UniProt P29376); conditions: at 1 µM;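 further: each value is the mean inhibition of LTK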
[2] = target: Tyrosine-protein kinase Lyn (Homo sapiens) (UniProt P07948); conditions: at 0.1 µM
[3] = target: Tyrosine-protein kinase Lyn (Homo sapiens) (UniProt P07948); conditions: at 1 µM
[4] = target: Tyrosine-protein kinase Lyn (Homo sapiens) (UniProt P07948); conditions: at 0.1 µM; remark: listed apart in the source
[5] = target: Tyrosine-protein kinase Lyn (Homo sapiens) (UniProt P07948); conditions: at 1 µM; remark: listed apart in the source
[6] = target: T1, Tyrosine-protein kinase Mer (Homo sapiens) (UniProt Q12866); conditions: at 0.1 µM
T1 sequence (whole entry): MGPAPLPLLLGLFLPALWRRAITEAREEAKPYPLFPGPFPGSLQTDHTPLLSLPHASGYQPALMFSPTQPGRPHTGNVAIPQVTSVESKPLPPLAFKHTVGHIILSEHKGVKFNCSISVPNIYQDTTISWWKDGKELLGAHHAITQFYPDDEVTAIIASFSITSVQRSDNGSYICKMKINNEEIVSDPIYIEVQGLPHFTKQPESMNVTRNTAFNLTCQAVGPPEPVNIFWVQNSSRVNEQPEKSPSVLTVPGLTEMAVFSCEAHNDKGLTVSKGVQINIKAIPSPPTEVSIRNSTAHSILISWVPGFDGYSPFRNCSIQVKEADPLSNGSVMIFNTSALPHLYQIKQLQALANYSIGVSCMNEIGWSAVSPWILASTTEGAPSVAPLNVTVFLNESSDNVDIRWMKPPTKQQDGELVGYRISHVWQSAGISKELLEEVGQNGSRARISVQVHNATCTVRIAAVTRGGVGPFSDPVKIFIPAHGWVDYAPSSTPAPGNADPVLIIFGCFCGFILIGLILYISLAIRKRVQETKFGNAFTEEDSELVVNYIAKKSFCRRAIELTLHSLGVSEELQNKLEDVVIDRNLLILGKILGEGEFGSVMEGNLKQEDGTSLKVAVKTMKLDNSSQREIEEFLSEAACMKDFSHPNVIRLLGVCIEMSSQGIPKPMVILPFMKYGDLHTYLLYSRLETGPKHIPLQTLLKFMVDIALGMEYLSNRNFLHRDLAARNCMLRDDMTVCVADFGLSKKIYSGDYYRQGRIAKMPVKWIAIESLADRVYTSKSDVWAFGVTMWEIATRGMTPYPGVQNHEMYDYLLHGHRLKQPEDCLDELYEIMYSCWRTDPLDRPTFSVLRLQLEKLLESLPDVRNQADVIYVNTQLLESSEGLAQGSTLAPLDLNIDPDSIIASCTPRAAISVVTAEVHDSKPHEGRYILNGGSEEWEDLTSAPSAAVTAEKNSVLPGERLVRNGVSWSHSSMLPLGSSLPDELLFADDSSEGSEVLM

[7] = target: T1, Tyrosine-protein kinase Mer (Homo sapiens); conditions: at 1 µM
[8] = target: Hepatocyte growth factor receptor (Homo sapiens) (UniProt P08581); conditions: at 0.1 µM
Chain of Hepatocyte growth factor receptor (Homo sapiens) (P08581 whole entry): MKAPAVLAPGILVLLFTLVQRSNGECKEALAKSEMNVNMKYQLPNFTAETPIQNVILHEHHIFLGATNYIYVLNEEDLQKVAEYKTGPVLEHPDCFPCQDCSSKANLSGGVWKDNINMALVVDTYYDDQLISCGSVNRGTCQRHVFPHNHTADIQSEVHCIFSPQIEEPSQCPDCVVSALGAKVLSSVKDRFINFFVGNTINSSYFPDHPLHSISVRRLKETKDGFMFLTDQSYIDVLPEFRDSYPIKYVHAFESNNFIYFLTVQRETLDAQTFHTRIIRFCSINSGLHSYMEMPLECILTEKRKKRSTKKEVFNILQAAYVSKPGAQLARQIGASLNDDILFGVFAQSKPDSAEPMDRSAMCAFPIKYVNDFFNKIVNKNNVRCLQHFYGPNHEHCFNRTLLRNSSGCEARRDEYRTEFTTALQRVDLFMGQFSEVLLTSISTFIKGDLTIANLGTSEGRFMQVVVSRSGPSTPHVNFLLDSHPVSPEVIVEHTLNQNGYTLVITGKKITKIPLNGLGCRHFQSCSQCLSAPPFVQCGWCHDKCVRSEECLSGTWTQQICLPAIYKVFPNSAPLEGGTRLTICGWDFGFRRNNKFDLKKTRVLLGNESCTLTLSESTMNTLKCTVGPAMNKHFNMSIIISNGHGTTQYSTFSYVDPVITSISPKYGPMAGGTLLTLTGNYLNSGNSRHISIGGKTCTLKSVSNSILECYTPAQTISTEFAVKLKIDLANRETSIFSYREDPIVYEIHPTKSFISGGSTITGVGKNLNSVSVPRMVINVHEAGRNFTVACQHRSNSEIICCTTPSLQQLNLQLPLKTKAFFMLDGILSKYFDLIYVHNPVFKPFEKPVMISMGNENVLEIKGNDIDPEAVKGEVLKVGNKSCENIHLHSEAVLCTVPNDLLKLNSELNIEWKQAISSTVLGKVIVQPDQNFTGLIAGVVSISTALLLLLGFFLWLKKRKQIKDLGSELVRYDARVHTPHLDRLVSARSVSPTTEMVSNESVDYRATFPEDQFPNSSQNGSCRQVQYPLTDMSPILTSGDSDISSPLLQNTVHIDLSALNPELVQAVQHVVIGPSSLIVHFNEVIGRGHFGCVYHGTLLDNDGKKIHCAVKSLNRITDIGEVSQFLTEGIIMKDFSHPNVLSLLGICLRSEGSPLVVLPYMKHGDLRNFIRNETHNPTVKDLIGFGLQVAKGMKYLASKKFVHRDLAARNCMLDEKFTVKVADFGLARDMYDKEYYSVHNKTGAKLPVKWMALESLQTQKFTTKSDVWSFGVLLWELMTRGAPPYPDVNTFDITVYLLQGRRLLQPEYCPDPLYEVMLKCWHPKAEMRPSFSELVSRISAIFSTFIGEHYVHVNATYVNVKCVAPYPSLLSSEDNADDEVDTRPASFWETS

[9] = target: Hepatocyte growth factor receptor (Homo sapiens) (UniProt P08581); conditions: at 1 µM
[10] = target: T2, Muscle, skeletal receptor tyrosine-protein kinase (Homo sapiens) (UniProt O15146); conditions: at 0.1 µM;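 further: values are mean inhibition of MuSK from the GSK PKIS kinase screening panel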
T2 sequence (whole entry): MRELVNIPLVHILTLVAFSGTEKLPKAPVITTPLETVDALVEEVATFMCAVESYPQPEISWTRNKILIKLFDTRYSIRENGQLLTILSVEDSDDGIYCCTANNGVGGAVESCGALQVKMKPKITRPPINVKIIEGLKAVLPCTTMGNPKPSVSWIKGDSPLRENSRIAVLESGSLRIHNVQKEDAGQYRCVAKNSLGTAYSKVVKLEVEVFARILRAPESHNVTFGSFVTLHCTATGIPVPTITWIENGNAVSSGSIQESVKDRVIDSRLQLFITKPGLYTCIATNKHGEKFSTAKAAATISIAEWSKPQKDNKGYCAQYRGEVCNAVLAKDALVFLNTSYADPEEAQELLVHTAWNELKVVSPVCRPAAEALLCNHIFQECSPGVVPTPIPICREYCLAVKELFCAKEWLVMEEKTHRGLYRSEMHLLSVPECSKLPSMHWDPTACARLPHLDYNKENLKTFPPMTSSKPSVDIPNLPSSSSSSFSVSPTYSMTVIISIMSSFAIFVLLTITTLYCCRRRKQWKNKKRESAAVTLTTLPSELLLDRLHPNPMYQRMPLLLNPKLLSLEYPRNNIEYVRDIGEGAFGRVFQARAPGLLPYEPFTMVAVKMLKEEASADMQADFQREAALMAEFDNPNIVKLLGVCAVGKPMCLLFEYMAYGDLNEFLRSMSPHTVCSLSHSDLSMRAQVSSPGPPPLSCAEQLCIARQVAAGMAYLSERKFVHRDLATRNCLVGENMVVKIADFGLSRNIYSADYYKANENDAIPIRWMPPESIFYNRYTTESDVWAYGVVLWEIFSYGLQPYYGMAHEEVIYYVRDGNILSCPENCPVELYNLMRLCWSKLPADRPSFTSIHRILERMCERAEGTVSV

Chain of Leukocyte tyrosine kinase receptor (Homo sapiens) (P29376 whole entry): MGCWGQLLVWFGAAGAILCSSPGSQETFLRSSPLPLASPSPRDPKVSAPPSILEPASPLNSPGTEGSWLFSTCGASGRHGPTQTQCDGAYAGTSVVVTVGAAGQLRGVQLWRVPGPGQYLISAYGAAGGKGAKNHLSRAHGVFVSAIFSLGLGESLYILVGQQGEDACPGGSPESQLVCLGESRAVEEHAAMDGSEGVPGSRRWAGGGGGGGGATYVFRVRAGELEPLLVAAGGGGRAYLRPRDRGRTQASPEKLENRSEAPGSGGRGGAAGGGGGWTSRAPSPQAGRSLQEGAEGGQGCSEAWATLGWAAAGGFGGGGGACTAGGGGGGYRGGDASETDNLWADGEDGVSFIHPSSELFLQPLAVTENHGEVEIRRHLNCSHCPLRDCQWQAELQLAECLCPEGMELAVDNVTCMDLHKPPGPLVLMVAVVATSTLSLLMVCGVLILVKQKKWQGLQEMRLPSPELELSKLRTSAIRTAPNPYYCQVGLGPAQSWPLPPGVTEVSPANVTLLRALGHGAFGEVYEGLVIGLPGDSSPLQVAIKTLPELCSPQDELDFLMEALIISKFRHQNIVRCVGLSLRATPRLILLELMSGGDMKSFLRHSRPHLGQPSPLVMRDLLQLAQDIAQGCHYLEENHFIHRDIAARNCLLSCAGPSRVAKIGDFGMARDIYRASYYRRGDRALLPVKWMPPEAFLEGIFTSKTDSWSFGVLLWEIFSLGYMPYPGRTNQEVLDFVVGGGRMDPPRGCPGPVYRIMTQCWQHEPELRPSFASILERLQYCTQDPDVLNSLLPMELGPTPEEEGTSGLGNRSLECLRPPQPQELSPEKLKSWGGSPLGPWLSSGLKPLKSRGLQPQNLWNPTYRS
Chain of Tyrosine-protein kinase Lyn (Homo sapiens) (P07948 2-512 limits assumed): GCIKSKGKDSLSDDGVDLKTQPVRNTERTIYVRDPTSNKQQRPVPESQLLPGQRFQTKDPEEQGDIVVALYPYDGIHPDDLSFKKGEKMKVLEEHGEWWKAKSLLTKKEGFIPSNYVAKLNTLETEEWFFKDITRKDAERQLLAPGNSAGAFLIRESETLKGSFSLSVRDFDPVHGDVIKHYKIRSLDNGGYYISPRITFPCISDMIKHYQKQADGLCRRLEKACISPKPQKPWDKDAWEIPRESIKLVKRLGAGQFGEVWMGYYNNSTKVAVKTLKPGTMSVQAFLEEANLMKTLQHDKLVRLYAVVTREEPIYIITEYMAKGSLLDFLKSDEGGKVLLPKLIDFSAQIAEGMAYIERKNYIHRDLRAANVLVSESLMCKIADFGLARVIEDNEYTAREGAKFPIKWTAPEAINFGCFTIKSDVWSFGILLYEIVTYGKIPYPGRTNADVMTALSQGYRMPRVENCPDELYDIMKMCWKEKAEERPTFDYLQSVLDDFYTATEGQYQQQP

Structure (SMILES)	inhibition [1] [%]	inhibition [2] [%]	inhibition [3] [%]	inhibition [4] [%]	inhibition [5] [%]	inhibition [6] [%]	inhibition [7] [%]	inhibition [8] [%]	inhibition [9] [%]	inhibition [10] [%]
CCn1c(-c2nonc2N)nc2cnc(Oc3cccc(NC(=O)c4ccc(N(C)C)cc4)c3)cc21	0.1	1.48	1.6	0.82	1.31	0.23	0.04	-1.57	-4.37	2.84
Nc1ncc(-c2cccc(S(N)(=O)=O)c2)c2scc(-c3ccc(F)c(Cl)c3)c12	54.6	14	56.7	10.5	50	0.36	10.6	4.62	3.25	2.5
Fc1ccc(-c2cc(-c3c[nH]nc3-c3ccccn3)ccn2)cc1	5.88	6.32	8.49	5.14	7.44	1.96	2	6.72	8.44	2.06
COc1ccc2[nH]c3c4[nH]c5ccc(OC)cc5c4c4c(c3c2c1)C(=O)NC4=O	78.3	10.8	35.3	7.67	31.5	10.7	50.1	10.5	19.8	4.97
COc1cc2ncn(-c3cc(OCc4ccccc4C(F)(F)F)c(C(=O)N(C)C)s3)c2cc1OC	1.07	0.76	10.9	0.93	8.58	1.59	2.36	1.4	-4.49	-0.19
CC(C)COC(=O)c1ccc2c(c1)/C(=C/Nc1ccc(S(N)(=O)=O)cc1)C(=O)N2	4.2	2.35	24.3	0.51	20.4	2.14	4.37	-4.39	13.3	7.69
CCCN1CCC(c2ccc(Nc3nc(Nc4cc(F)ccc4C(N)=O)c4cc[nH]c4n3)c(OC)c2)CC1	95	6.55	11.2	4.92	7.3	2.18	20	8.25	22.9	4.34
FC(F)(F)c1cccc(-c2nn3ncccc3c2-c2ccnc(Nc3ccc4c(c3)OCCO4)n2)c1	1.73	7.06	39.5	5.18	33.9	4.3	40	7.83	5.36	1.28
Fc1cccc(COc2ccc(Nc3ncnc4sc(-c5ccco5)cc34)cc2Cl)c1	4.08	3.59	4.38	2.97	2.48	0.45	3.51	3.09	4.96	4.4
COc1ccc(-c2cc3c(N)ncnc3o2)cc1	0.01	-0.81	3.66	1.13	3.28	0.56	2.01	-2.37	0.32	-1.04
Cc1cccc2c1NC(=O)/C2=N\Nc1ccc(S(N)(=O)=O)cc1	2	3.38	5.9	1.15	2.52	1.25	2.98	4.07	-0.51	2.77
N#Cc1c(NC(=O)c2ccc(F)cc2)sc2c1CCCC2	0.33	0.87	2.77	0.6	2.84	-0.51	0.78	1	2.01	1.9
COc1ccc(-c2cc(-c3c[nH]nc3-c3ccccn3)ccn2)cc1	5.89	6.64	15.2	3.87	11.2	1.3	2.69	8.94	3.52	3.4
CCc1nn2ncccc2c1-c1ccnc(NC2CC2)n1	3.47	2.13	2.84	2.22	3.39	3.92	4.58	6.93	4.86	1.52
O=C(Nc1n[nH]c2cc(-c3ccc(F)cc3)ccc12)C1CC1	2.75	6.61	5.51	3.7	3.43	2.14	2.68	1.03	0.71	2.93
CCn1cc(-c2ccnc3[nH]ccc23)c(-c2cccc(NC(=O)Nc3ccc(OCc4ccccc4)cc3)c2)n1	-0.91	5.25	19.4	2.62	13.6	0.66	8.39	9.54	46.4	-1.52
COC(=O)c1sc(-n2cnc3cc(OC)c(OC)cc32)cc1OCc1ccccc1C(F)(F)F	6.79	9.46	19.6	6.71	14.7	1.24	2.08	-0.86	6.35	15.4

Structure (SMILES)	inhibition [1] [%]	inhibition [2] [%]	inhibition [3] [%]	inhibition [4] [%]	inhibition [5] [%]	inhibition [6] [%]	inhibition [7] [%]	inhibition [8] [%]	inhibition [9] [%]	inhibition [10] [%]
CN1CCC(n2cnc(-c3ccc(F)cc3)c2-c2ccnc(Nc3ccccc3)n2)CC1	1.97	4.88	23.3	2.82	13.9	0.46	6.83	-0.26	9.59	1.28
O=S(=O)(CCNCc1ccc(-c2ccc3ncnc(Nc4ccc(OCc5cccc(F)c5)c(Cl)c4)c3c2)o1)c1ccccc1	5.42	6.84	7.64	3.9	4.05	3.42	7.37	-0.44	6.95	6.83
Fc1ccc(-c2nn3ncccc3c2-c2ccnc(Nc3ccc4c(c3)OCCO4)n2)cc1	5.5	32.5	78.8	26	72.7	5.86	31.5	4.89	10.7	3.02
Cc1cccc(Nc2ncc(-c3ccccc3)o2)c1	2.88	3.9	8.28	2.22	7.24	3.9	2.26	3.88	2.78	0.01
CC(=O)NCc1cccc(C#Cc2cncnc2Nc2ccc(OCc3cccc(F)c3)c(Cl)c2)c1	0.67	-0.07	-0.62	-0.59	-1.18	0.61	2.93	4.9	1.83	-0.6
CCNC(=O)O[C@H]1CN[C@H](C#Cc2cc3ncnc(Nc4ccc(OCc5cccc(F)c5)c(Cl)c4)c3s2)C1	2.99	5.67	3.68	2.23	1.7	0.26	7.09	3.78	1.15	2.4
CCN1CCC(CC(=O)Nc2n[nH]c3nnc(-c4cccc(F)c4F)cc23)CC1	1.45	3.32	3.55	2.16	2.2	-1.66	-0.36	4.54	9.2	1.85
O=C(O[C@H]1CN[C@H](C#Cc2cc3ncnc(Nc4ccc(Cc5ccccc5)cc4)c3s2)C1)N1CCOCC1	0.57	0.85	4.14	0.33	3.75	-0.63	2.01	-1.3	4.56	-0.21
COc1cc(/C=N/Nc2ncnc3[nH]ncc23)ccc1O	12.2	16.8	63.9	12.6	59.6	1.2	9.92	1.87	14.9	5.09
CCn1c(-c2nonc2N)nc2c(C#CC(C)(C)O)ncc(OC3CCNCC3)c21	3.06	4.34	4.35	2.01	2.89	3.67	2.19	5.39	-3.51	3.1
NS(=O)(=O)c1ccc(Nc2ncc(-c3ccccc3)o2)cc1	6.46	5.4	12.4	2.72	9.48	2.4	5.27	1.7	-0.71	3.44
COc1ccc(-c2nn3ncccc3c2-c2ccnc(Nc3ccc4c(c3)OCCO4)n2)cc1	23.5	13.8	60.4	9.96	55.4	-0.06	12.9	-1.3	8.57	-0.81
COc1ccc(CNC(=O)c2ccc(-c3cc(-c4nnc(C)o4)ccc3C)cc2)cc1	4.21	4.62	7.5	2.67	7.12	3.37	3.49	11.8	10.3	3.25
CS(=O)(=O)CCNCc1coc(-c2ccc3ncnc(Nc4ccc(OCc5ccccc5)cc4)c3c2)c1	11.4	3.61	8.56	3.96	6.66	5.03	29.9	9.58	9.58	2.22
COC(=O)Nc1nc2ccc(Oc3ccc(NC(=O)Nc4cccc(Cl)c4)cc3)cc2[nH]1	1.17	5.13	13.5	4.25	11.1	2.64	2.51	9.7	12.3	10.2
COc1ccc2c(-c3ccnc(Nc4cccc(OC(F)(F)F)c4)n3)cnn2n1	4.46	7.95	9.21	3.18	7.1	1.44	2.89	4.94	15.7	5.85
